SMARCA2 act: activators of SMARCA2 function. MG213 cells, MMTV-luciferase reporter, dexamethasone, overnight. activation, % at 9.1 µM. 1% of 370,000 active. AID 652017; in the data active = activation above about 7.8%;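 also: 0% = vehicle wells and 100% = reference activator wells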
GAA850 FXN act: frataxin GAA850 promoter activation. HEK293 lucGAA850 FXN promoter luciferase reporter, 24 h; percent of 10 µM SAHA response. activation, % at 6 µM. 0.56% of 360,000 active. AID 540364;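 active = activation above the average of all compounds screened plus 3 SD, cutoff fixed separately per campaign, cut at about 7.5% in these data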;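 also: 0% = DMSO wells and 100% = 10 µM SAHA wells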
Gli-Sufu block: Gli-Sufu pathway antagonism | Sufu-KO-LIGHT fibroblasts, Gli luciferase reporter luminescence | AID 588413 | 0.74% of 340,000 active | inhibition, % at 5 µM;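 active = inhibition above about 55%, limit read from the data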;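 also: 0% = DMSO-treated cells and 100% = wells with medium but no cells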
Cardio protect: myocardial damage modulation in H9c2 cells. protection from H2O2 cell death, % at 20 µM. 0.63% of 360,000 active. H9c2 cardiomyocytes, H2O2 injury protection, ATPLite, 2 h. AID 588492;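 active = compounds giving at least 50% protection of heart cells from peroxide-induced death in the single-dose screen, raw or plate-pattern-corrected value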;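 also: 0% = DMSO wells with peroxide and 100% = DMSO wells without peroxide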
COUP-TFII inh: blocks human COUP-TFII nuclear receptor; P24468; HEK293T NGFI-A luciferase reporter, luminescence; inhibition, % at 8.6 µM; 0.7% of 370,000 active; AID 686940;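 active = inhibition above a per-plate cutoff, mean inhibition of test wells between control levels plus 3 SD, cut at about 38% in these data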;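 also: cells cotransfected with COUP-TFII expression vector driving the NGFI-A reporter; 0% = median of COUP-TF2 test wells and 100% = reporter-only cells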
Target sequence (P24468 whole entry, looked up): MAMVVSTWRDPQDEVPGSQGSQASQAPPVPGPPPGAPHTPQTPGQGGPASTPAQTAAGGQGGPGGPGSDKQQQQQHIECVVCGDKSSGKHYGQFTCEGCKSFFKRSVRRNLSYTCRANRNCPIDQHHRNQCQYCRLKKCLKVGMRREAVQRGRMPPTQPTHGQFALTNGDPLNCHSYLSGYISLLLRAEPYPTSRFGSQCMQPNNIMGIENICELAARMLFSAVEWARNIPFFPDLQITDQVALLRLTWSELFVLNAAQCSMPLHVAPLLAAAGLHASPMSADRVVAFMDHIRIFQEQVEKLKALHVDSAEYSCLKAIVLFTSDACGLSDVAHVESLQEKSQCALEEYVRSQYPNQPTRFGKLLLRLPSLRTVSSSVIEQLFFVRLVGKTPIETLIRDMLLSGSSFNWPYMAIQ
GalR3 antag: human GalR3 antagonism; O60755; HEK293 GalR3-CNG cAMP membrane potential fluorescence; galR3 body fused to GalR1 C-terminus; inhibition, % at 3 µM; 0.44% of 360,000 active;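 active = inhibition above the screen-wide average plus 3 SD, cut at about 13% in these data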;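 also: forskolin and galanin both at EC90 stimulate the cells; cAMP rise reported by CNG channel membrane potential dye signal; 0% = forskolin plus galanin with DMSO and 100% = forskolin alone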
Gli-Sufu confirm: Gli-SUFU antagonism confirmation, single concentration. shares compounds with Gli-Sufu block. Sufu-KO-LIGHT cells, Gli luciferase reporter, luminescence. inhibition, % at 5 µM. 40% of 2,500 active;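 active = mean inhibition at 5 µM reaching about 45%, limit read from the data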;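 also: plate controls were DMSO-treated cells for no effect and wells lacking cells for full effect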
SufuKO cytotox: cytotoxic in Gli-SUFU antagonist counter-screen. shares compounds with Gli-Sufu block. Sufu-KO-LIGHT cells cytotoxicity, ATP luminescence. cytotoxicity, % at 5 µM. 32% of 2,500 active. AID 651994;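 active = mean cytotoxicity at 5 µM above about 25%, limit read from the data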;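 also: cells exposed to compound overnight for roughly 16 to 18 hours; plate controls were DMSO wells with cells for no effect and medium without cells for full effect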
Wnt3a cs: inhibits Wnt3a reporter, counter-screen for Gli-SUFU antagonists | shares compounds with Gli-Sufu block | 20% of 2,500 active | AID 651995 | Wnt-LIGHT cells, Wnt3a-driven luciferase reporter, luminescence | inhibition, % at 6.25 µM;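 active = mean inhibition above about 25%, limit read from the data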
Starred values were filed as active, the others as inactive; · = no result given. In the library only some 3.4% were active in any assay of this set; here they are far more common.

SMILES	SMARCA2 act	GAA850 FXN act	Gli-Sufu block	Cardio protect	COUP-TFII inh	GalR3 antag	Gli-Sufu confirm	SufuKO cytotox	Wnt3a cs
O=C(CCN1C(=O)c2ccccc2C1=O)Oc1ccc2ccccc2c1	-1	3	-7	-5	1	-1	·	·	·
NS(=O)(=O)c1ccc(N=Nc2ccc(O)c3ncccc23)cc1	-3	-3	49	21	16	4	·	·	·
CCOC(=O)c1c(C)[nH]c(C)c1S(=O)(=O)NCCN1CCN(c2ccccc2F)CC1	0	0	67*	2	21	-9	21	12	-17
COc1ccc(OC)c(CN2CCCC(CO)C2)c1 (centres undefined)	-3	0	59*	1	3	3	17	-4	11
COc1cc(NC(=O)c2cc3ccccc3o2)c(OC)cc1Cl	0	4	5	-22	2	2	·	·	·
Cc1ccc(NC(=O)Cc2nn(C)c(=O)c3ccccc23)cc1F	-2	-4	67*	-29	33	-3	66*	29*	2
CC(=O)NC(c1ccc(C(C)C)cc1)c1ccc2cccnc2c1O (centres undefined)	-4	-11	90*	19	-25	-10	83*	50*	73*
CCOC(=O)N1CCC(N(CCOC)C(=O)Nc2ccc(CC)cc2)CC1	0	2	0	-2	-9	-4	·	·	·
COc1ccc(-n2c(=O)/c(=C\c3cccs3)s/c2=C(/C#N)C(=O)N2CCN(C)CC2)cc1	-1	0	57*	7	-8	3	10	13	-16
O=C(Cn1cnc2ccccc21)Nc1cccc(S(=O)(=O)N2CCCC2)c1	·	-1	54	-22	·	·	53*	14	17
CC(OC(=O)c1cccc(-n2cnnn2)c1)C(=O)Nc1ccc(F)cc1 (centres undefined)	-2	-1	50	-8	27	-3	25	10	6
CC(C)c1ccc(NC(=O)CCCC(=O)NCCc2ccccc2)cc1	-1	2	53	-2	24	-3	21	-4	-25
CCOc1ccccc1NC(=O)CCN1CCN(S(=O)(=O)c2ccc(Br)cc2)CC1	0	0	53	-8	7	-3	17	19	-74
CC1CCN(c2ccccc2NC(=S)NC(=O)c2ccc(-c3cccc([N+](=O)[O-])c3)o2)CC1	-4	-1	79*	-2	-9	-2	86*	32*	15
CC(C)(C)[C@H]1COC(=O)[C@H](NC(=O)OCC2c3ccccc3-c3ccccc32)C/C=C\C[C@@H](CC(=O)N(CCO)Cc2ccccc2)C(=O)N1	1	-2	58*	-10	-2	-7	52*	14	-40
Nc1ncn(C(=S)Nc2ccccc2)n1	5	3	1	-4	-5	-4	·	·	·
Cc1ccc(N=CC2=C(O)CC(c3ccc(Cl)cc3)CC2=O)cc1 (centres undefined)	0	-1	53	1	2	2	26	10	20
CN(Cc1nc2ccccc2c(=O)[nH]1)Cc1nc2ccsc2c(=O)[nH]1	1	1	62*	25	7	-4	31	12	39*
O=C(CC(Cc1ccccc1)C(=O)O)Nc1cccc(C(F)(F)F)c1 (centres undefined)	0	2	54	2	-11	-2	13	11	-3
O=c1nc2ccccc2c(NS(=O)(=O)c2ccccc2)n1-c1ccccc1	0	2	83*	16	3	-5	27	15	-15
CCC(Oc1ccccc1F)C(=O)Nc1ccc2c(c1)n(C)c(=O)n2C (centres undefined)	-3	1	52	-6	7	-9	28	-2	7
COc1ccc(C2CC(c3ccco3)n3ncnc3N2)cc1 (centres undefined)	0	0	57*	-1	3	-2	10	15	-3
Cc1nnsc1C(=O)Nc1ccc(S(=O)(=O)N2CCC(C)CC2)cc1	-3	0	54	-11	3	-8	28	23	-59
CCCOc1ccccc1C1CC(=O)Nc2cc3c(cc21)OCCO3 (centres undefined)	·	-2	66*	-30	·	·	65*	60*	-10
C[C@]1(C(=O)NCCCNc2ncc(C(F)(F)F)cc2Cl)C=C[C@@H](Cc2ccccc2)N1C(=O)c1ccccc1	·	0	-2	4	·	·	·	·	·
SMILES	SMARCA2 act	GAA850 FXN act	Gli-Sufu block	Cardio protect	COUP-TFII inh	GalR3 antag	Gli-Sufu confirm	SufuKO cytotox	Wnt3a cs
COc1cccc(Cn2c(-c3cccs3)noc2=O)c1	0	6	99*	-1	25	-6	20	8	-37
CC(C)CN1C(=O)N2Cc3ccccc3C2CS1(=O)=O (centres undefined)	-4	·	·	·	-28	·	·	·	·
CCCc1cc(=O)oc2cc(C)cc(OCC(=O)O)c12	0	0	100*	0	-2	1	5	-5	-9
Cc1ccc2c(c1)c(C)cc[n+]2Cc1ccccc1	-6	-3	58*	-9	7	-11	60*	30*	13
COc1ccc(N2C(N)=NC(N)=NC23CCCC3)cc1	0	-1	-1	-4	-5	3	·	·	·
COc1cc(C2C(C#N)=C(N)Oc3cc4c(cc32)OCO4)cc(OC)c1OC (centres undefined)	0	-3	58*	2	-61	0	56*	51*	4
N#CCC[C@H]1CC[C@]2(CCCN(S(=O)(=O)c3ccccc3)C2)O1	-5	·	·	·	0	·	·	·	·
CCOC(=O)C1(CC2CCCCO2)CCN(Cc2cc3ccccc3[nH]2)CC1 (centres undefined)	-1	-2	59*	-9	24	-2	23	2	-43
c1ccc(-c2noc(CSc3nnc(Cc4cccs4)n3-c3ccccc3)n2)cc1	-5	-1	6	-17	12	-6	·	·	·
CN(C)CCN(C)C1CN(Cc2ccccc2)S(=O)(=O)C1 (centres undefined)	-2	·	·	1	6	-1	·	·	·
C[C@H](NC(=O)[C@@H]1CCC(=O)N1Cc1ccco1)c1ccccc1	-3	1	68*	-2	-8	2	12	-9	-3
Cc1ccc(S(=O)(=O)Nc2ccc(-n3c(C)nc4ccccc4c3=O)cc2)cc1	-3	-1	82*	4	3	2	20	21	-10
